Measurements published in PubChem BioAssay.
Active and inactive are the calls of the source.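 Rule for the calls, unless noted: active = compound raising the membrane signal above positive-control mean plus 3 SD in both repeats, and a primary screen hit; inactive = the rest.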

What follows are compounds tested against Short transient receptor potential channel 6 (Mus musculus) (UniProt Q61143) (assay: TRPC6 opening by TRPC4 activator hits – cell-based, HEK293, membrane potential dye, duplicate, selectivity assay for TRPC4 activator project, confirmation (AID 434950;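 active = membrane potential signal rise above negative control mean plus 3 SD in both duplicates, also active in the earlier TRPC4 screen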)). Conditions: HEK293 TRPC6, membrane potential fluorescence, at 10 µM; activation: hits give high values; outcome: activation.
Short transient receptor potential channel 6 (Mus musculus), sequence (Q61143 whole entry, looked up): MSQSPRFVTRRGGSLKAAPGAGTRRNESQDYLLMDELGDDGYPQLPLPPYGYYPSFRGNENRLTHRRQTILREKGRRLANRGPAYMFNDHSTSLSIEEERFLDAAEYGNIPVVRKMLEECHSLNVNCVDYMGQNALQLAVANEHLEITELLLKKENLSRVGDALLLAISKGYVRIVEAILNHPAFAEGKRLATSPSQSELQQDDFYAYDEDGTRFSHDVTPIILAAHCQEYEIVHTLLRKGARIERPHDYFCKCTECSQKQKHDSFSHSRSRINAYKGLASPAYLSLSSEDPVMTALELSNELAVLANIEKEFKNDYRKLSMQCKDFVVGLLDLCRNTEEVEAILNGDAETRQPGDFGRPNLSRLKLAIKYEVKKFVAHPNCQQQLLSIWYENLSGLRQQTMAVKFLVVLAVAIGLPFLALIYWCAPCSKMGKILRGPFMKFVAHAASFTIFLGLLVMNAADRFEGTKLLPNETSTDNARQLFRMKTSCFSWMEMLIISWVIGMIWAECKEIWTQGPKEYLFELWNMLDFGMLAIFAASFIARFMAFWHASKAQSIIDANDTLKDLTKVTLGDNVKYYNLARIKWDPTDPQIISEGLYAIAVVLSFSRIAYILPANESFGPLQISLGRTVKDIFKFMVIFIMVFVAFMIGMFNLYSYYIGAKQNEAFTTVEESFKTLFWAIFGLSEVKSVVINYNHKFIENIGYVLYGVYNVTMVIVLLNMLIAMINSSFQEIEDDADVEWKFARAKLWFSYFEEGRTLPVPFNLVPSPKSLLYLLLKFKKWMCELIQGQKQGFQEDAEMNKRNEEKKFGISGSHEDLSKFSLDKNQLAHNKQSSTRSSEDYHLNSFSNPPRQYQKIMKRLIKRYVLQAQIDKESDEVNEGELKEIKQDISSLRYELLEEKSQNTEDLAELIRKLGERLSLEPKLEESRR
In the case of `O=C(c1cccc(C(F)(F)F)c1)C1CCCN(Cc2ccccc2O)C1` (stereo unspecified), the outcome was “inactive”. For `CCOC(=O)C1(CCc2ccccc2)CCN(Cc2ccco2)CC1`, the outcome was “inactive”. In the case of `Nc1ccccc1-[n+]1c(-c2ccccc2)cc(-c2ccccc2)cc1-c1ccccc1`, the outcome was “inactive”. `CCc1nccc2c1[nH]c1ccccc12` was tested, and the outcome was “inactive”. For `CCOC(=O)C(O)(c1ccc(NC(=S)NC(=O)c2ccc(Cl)cc2Cl)c(C)c1)C(F)(F)F` (stereo unspecified), the outcome was “inactive”. In the case of `COc1ccc(OC)c(N2Cc3ccccc3C2=N)c1`, the outcome was “inactive”. With `CCOc1c(Cl)cc(CNC(C)C(O)c2ccccc2)cc1OC` (stereo unspecified) the outcome was “inactive”. In the case of `Cc1cccc(N2CCc3c2nc2ccccc2c3N)c1`, the outcome was “inactive”. For `COc1ccc(C)cc1NC1=NC(C)(C)CS1`, the outcome was “inactive”. For `N=c1n(CCO)c2ccccc2n1Cc1ccccc1`, the outcome was “inactive”. With `CCc1ccc(OCCCN=C(C)c2c(O)n(C)c(=O)n(C)c2=O)cc1` the outcome was “inactive”. With `O=C(CN1CCCC1)Nc1ccc(Cl)cc1C(=O)c1ccccc1` the outcome was “inactive”. In the case of `O=C(c1ccc(Cl)cc1)C1CCCN(C2CCSCC2)C1` (stereo unspecified), the outcome was “inactive”. In the case of `Cc1ccc(C2CN(C)CC2C(=O)c2ccc(F)cc2)cc1` (stereo unspecified), the outcome was “inactive”. For `O=C(Cc1ccccc1)N1CCN(Cc2cccc(Br)c2)CC1`, the outcome was “inactive”. With `Cc1cccc(N=Cc2c(O)n(-c3ccccc3C)c(=O)[nH]c2=O)c1` the outcome was “inactive”. `CC(Cc1ccccc1Sc1ccccc1O)N(C)C` (stereo unspecified) was tested, and the outcome was “inactive”. In the case of `COc1ccc(OC)c(CN2CCCC(C(=O)c3sccc3C)C2)c1` (stereo unspecified), the outcome was “inactive”. With `CCCCc1ncc(CN2CCCC(C(=O)c3ccc(SC)cc3)C2)[nH]1` (stereo unspecified) the outcome was “inactive”.

The compounds below were run against Short transient receptor potential channel 6 (Mus musculus) (UniProt Q61143) (assay: positive modulators of mouse TRPC6 channel – HEK293 cells, membrane potential dye, duplicate, selectivity assay for TRPC4 potentiator project, confirmation (AID 434952)). Conditions: HEK293 TRPC6, membrane potential dye fluorescence, at 10 µM; maximal acetylcholine added after compound unless noted.
With `Cc1ccsc1C(=O)C1CCCN(Cc2ccccc2O)C1` (stereo unspecified) the outcome was “inactive”. For `COc1ccc(C[C@@H]2c3cc(O)c(OC)cc3CCN2C)cc1O`, the outcome was “inactive”. For `CCC1=Nc2cc(C(=O)N3CCC4(CC3)OCCO4)ccc2Sc2ccc(C)cc21`, the outcome was “inactive [setting not given]”. With `Cc1ccc(CN2C3CCCC2CC(NC(=S)NCc2ccccc2)C3)cc1` (stereo unspecified) the outcome was “inactive”. In the case of `COc1ccc(Br)cc1CN1CCN(C(=O)Cc2ccccc2)CC1`, the outcome was “inactive”. For `CC(C)CN(CC(C)C)c1ccc(C=C2C(=O)NC(=S)NC2=O)cc1[N+](=O)[O-]`, the outcome was “inactive [setting not given]”. `CCOC(=O)C1(CCc2ccccc2)CCN(Cc2cccc3c2OCO3)CC1` was tested, and the outcome was “inactive”. `COc1ccc(CN2CCCC(C(=O)c3sccc3C)C2)cc1O` (stereo unspecified) was tested, and the outcome was “inactive”. `CCN1CCN(Cc2cc(Br)ccc2O)CC1` was tested, and the outcome was “inactive”. `CCN(CC)c1ccc([N+](=O)[O-])c2cccnc12` was tested, and the outcome was “inactive”. `CN(CCOc1ccc(C=C2C(=O)NC(=O)NC2=O)cc1)c1ccccn1` was tested, and the outcome was “inactive [setting not given]”. `CCN(CC)CC(=O)Nc1ccc(Cl)cc1C(=O)c1ccccc1` was tested, and the outcome was “inactive”. In the case of `COc1cccc(O)c1CN1CCCC(C(=O)c2sccc2C)C1` (stereo unspecified), the outcome was “inactive”. With `CCC1=Nc2cc(C(=O)N3CCC4(CC3)OCCO4)ccc2Sc2ccc(Br)cc21` the outcome was “inactive [setting not given]”. With `COc1ccc2[nH]cc(CCN(C)C)c2c1` the outcome was “inactive [setting not given]”. With `CC(=O)OC1(c2ccccc2)CCN(C2CCCCC2)CC1C` (stereo unspecified) the outcome was “inactive [setting not given]”. In the case of `CCOC(=O)C1(c2ccccc2)CCN(CC(=O)Nc2ccc(C)cc2)CC1`, the outcome was “inactive [setting not given]”. With `COc1ccc(O)c(CN2CCCC(C(=O)c3sccc3C)C2)c1` (stereo unspecified) the outcome was “inactive”. `Clc1ccc(OCC#CCN2CCCC2)cc1` was tested, and the outcome was “inactive”. `O=C(c1cccc(C(F)(F)F)c1)C1CCCN(Cc2ccccc2O)C1` (stereo unspecified) was tested, and the outcome was “inactive”. In the case of `CCOC(=O)C1(CCc2ccccc2)CCN(Cc2ccco2)CC1`, the outcome was “inactive”. In the case of `Nc1ccccc1-[n+]1c(-c2ccccc2)cc(-c2ccccc2)cc1-c1ccccc1`, the outcome was “inactive”. `CCc1nccc2c1[nH]c1ccccc12` was tested, and the outcome was “inactive”. `CCOC(=O)C(O)(c1ccc(NC(=S)NC(=O)c2ccc(Cl)cc2Cl)c(C)c1)C(F)(F)F` (stereo unspecified) was tested, and the outcome was “inactive”. `COc1ccc(OC)c(N2Cc3ccccc3C2=N)c1` was tested, and the outcome was “inactive”. With `CCOc1c(Cl)cc(CNC(C)C(O)c2ccccc2)cc1OC` (stereo unspecified) the outcome was “inactive”. `Cc1cccc(N2CCc3c2nc2ccccc2c3N)c1` was tested, and the outcome was “inactive”. `COc1ccc(C)cc1NC1=NC(C)(C)CS1` was tested, and the outcome was “inactive”. In the case of `N=c1n(CCO)c2ccccc2n1Cc1ccccc1`, the outcome was “inactive”. `CCc1ccc(OCCCN=C(C)c2c(O)n(C)c(=O)n(C)c2=O)cc1` was tested, and the outcome was “inactive [setting not given]”. In the case of `O=C(CN1CCCC1)Nc1ccc(Cl)cc1C(=O)c1ccccc1`, the outcome was “inactive”. For `O=C(c1ccc(Cl)cc1)C1CCCN(C2CCSCC2)C1` (stereo unspecified), the outcome was “inactive”.
